In all, about 96,000 compounds went through this assay and about 20,000 (21%) were called active.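 Rule for the calls: active = CYP2C19 inhibition above a set limit at 5 µM in the primary screen (cut at about 50% in these data); inactive = the rest.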 The list is a sample of the results.
The compounds below were run against Cytochrome P450 2C19 (Homo sapiens) (UniProt P33261) (assay: blockers of cytochrome P450 2C19 activity – biochemical, luminescence, ADME assay, primary screen (AID 778;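 note: plate controls were negative control wells for no effect and 2.5 mM tranylcypromine positive control for full effect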)). Conditions: CYP2C19 Supersomes, luciferin-H EGE luminescence, 30 min; at 5 µM; active compounds read high.
Chain of Cytochrome P450 2C19 (Homo sapiens) (P33261 whole entry, looked up): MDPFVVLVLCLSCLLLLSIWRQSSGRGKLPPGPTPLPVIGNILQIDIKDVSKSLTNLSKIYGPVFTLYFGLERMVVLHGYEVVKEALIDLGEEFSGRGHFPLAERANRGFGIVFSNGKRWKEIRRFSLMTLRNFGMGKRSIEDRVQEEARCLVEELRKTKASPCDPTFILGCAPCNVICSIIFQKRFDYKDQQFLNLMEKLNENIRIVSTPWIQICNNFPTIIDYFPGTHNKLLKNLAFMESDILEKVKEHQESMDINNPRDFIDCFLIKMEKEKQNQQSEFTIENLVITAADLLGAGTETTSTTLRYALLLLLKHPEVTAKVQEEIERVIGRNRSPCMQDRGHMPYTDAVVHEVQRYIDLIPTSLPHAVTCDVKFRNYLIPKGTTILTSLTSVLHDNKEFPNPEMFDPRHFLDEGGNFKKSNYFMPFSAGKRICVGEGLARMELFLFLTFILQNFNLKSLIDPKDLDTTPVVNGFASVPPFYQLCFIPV
In the case of `CCn1c(SCC(=O)Nc2nccs2)nnc1-c1ccncc1`, the inhibition is reported as 66.7% (active). In the case of `O=C(Nc1nncs1)c1ccccc1NS(=O)(=O)c1cccs1`, the inhibition is reported as 46.2% (inactive). `CC(C)c1ccc(NC(=O)NC2CCCCC2)cc1` was tested, and the inhibition was -15.2% (inactive). With `CCC(c1nnnn1Cc1ccco1)N(CCc1ccccc1)Cc1cc2ccc(OC)cc2[nH]c1=O` (stereo not drawn) the inhibition was 92.2% (active). In the case of `CC(=O)C1C(c2cccc(Oc3ccccc3)c2)NC(=O)NC1(O)C(F)(F)F` (stereo not drawn), the inhibition is reported as 24.4% (inactive). `COC(=O)CSc1snnc1-c1ccc(Cl)c(Cl)c1` was tested, and the inhibition was 44.8% (inactive). For `Cc1cccc(NC(=O)COc2ccccc2C)n1`, the inhibition was 32% (inactive). `N#CCCN1CCN(S(=O)(=O)c2ccc(S(=O)(=O)NC3CC3)cc2)CC1` was tested, and the inhibition was -21.3% (inactive). With `CC1CCCCC1NC(=O)CSc1nnc(N)s1` (stereo not drawn) the inhibition was 4% (inactive). With `O=S(=O)(c1cccs1)N1CCc2ccccc2C1` the inhibition was 78% (active). With `C=CCn1c(COc2ccccc2)nnc1SCC(=O)NCC(=O)OCC` the inhibition was -8.4% (inactive). In the case of `CC(C)(C)Oc1ncc(Br)c(OC(C)(C)C)n1`, the inhibition is reported as -12.1% (inactive). `CCCCOc1ccc(-c2ncc(C(=O)OCC)c(N)n2)cc1` was tested, and the inhibition was -11.5% (inactive). With `Cc1ccccc1NC(=O)Cc1nnc(SCC(=O)N2CCN(c3ccccc3)CC2)n1C` the inhibition was 26.9% (inactive). With `CCOC(=O)c1c(-c2ccccc2)csc1NC(=S)NC(=O)c1ccccc1` the inhibition was -8.6% (inactive). `COc1ccccc1NC(=O)CSc1nnc(Cn2nnc(-c3ccccc3)n2)n1-c1ccccc1` was tested, and the inhibition was 27.4% (inactive). With `O=C(Nc1ccc(-n2ccnc2P(=O)(O)c2ccccc2)cc1)c1ccccc1Br` the inhibition was 96.9% (active). `c1ccc(-n2nnnc2N2CCOCC2)cc1` was tested, and the inhibition was 33.5% (inactive). In the case of `CCc1nc(C)ccc1OCC(=O)N(CC)CC`, the inhibition is reported as 0.2% (inactive). `CCOC(=O)N1CCN(C(=O)C2CCN(S(C)(=O)=O)CC2)CC1` was tested, and the inhibition was -15% (inactive). `O=C(c1cccc(F)c1)N1CCN(c2ccc([N+](=O)[O-])c(N3CCCCC3)c2)CC1` was tested, and the inhibition was 49% (inactive). In the case of `CC(Oc1ccc(Cl)cc1)c1ccnn1S(C)(=O)=O` (stereo not drawn), the inhibition is reported as 69.5% (active). `O=C(NC(=O)c1ccc(Cl)c(Cl)c1)OC1CCS(=O)(=O)C1` (stereo not drawn) was tested, and the inhibition was -14.2% (inactive). For `CC(=O)Nc1ccc(NS(=O)(=O)c2cc(C)sc2C)cc1`, the inhibition was 93.5% (active). With `O=S(=O)(Cc1cc(Sc2ccccc2)nc(-c2ccccc2)n1)c1ccccc1` the inhibition was 50.5% (active). For `Cc1ccnc(N2CCC(C(=O)NC3CCCCCC3)CC2)n1`, the inhibition was 94.4% (active). With `Cn1nc(-c2ccccc2)c(-c2nc(-c3ccc(Cl)cc3)no2)c1Cl` the inhibition was -16.4% (inactive). With `N#Cc1c(N)n(CCOC(=O)c2ccc(Cl)cc2)c2nc3ccccc3nc12` the inhibition was 29.4% (inactive). With `CCC(=O)Nc1ccc(C(=O)Nc2cc(C)on2)cc1` the inhibition was 14.7% (inactive). With `CC(=O)Oc1ccc(C(=O)Nc2nccs2)cc1` the inhibition was 16.7% (inactive). With `CCCNC(=O)C1CC(=O)N(c2ccc(OCC(=O)Nc3cccc(C)c3C)cc2)C1` (stereo not drawn) the inhibition was -17.2% (inactive). In the case of `CC(C)Cn1c(N)c(C(=O)NCc2cccs2)c2nc3ccccc3nc21`, the inhibition is reported as 19.7% (inactive). For `CCCCNC(=O)CCNC(=O)c1ccc(C(C)(C)C)cc1`, the inhibition was 31.5% (inactive). In the case of `COc1ccccc1NC(=O)CC(NCCN(C)C)C(=O)O` (stereo not drawn), the inhibition is reported as -1.5% (inactive). In the case of `CCc1c(C)nc(N2CCN(Cc3ccccc3)CC2)[nH]c1=O`, the inhibition is reported as 2.4% (inactive). For `Cc1nnc(SCc2nc3ccccc3nc2C)s1`, the inhibition was 52.6% (active). For `Cc1c2cnn(-c3ccccc3)c(=O)c2c(C)n1CCCC(=O)N1CCN(C)CC1`, the inhibition was -16% (inactive). In the case of `Cc1nc(C)c(C(=O)Nc2ccc(C)c(F)c2)o1`, the inhibition is reported as -9% (inactive). In the case of `CS(=O)(=O)c1sc2nc(-c3ccccc3)cc(-c3ccccc3)c2c1N`, the inhibition is reported as -2.6% (inactive). `CCOC(=O)c1nn(-c2cccc(C)c2)cc1C(=O)c1ccccc1` was tested, and the inhibition was 75.3% (active). `Cc1cccc(C)c1NC(=O)CCS(=O)(=O)c1cccc2nsnc12` was tested, and the inhibition was 10.7% (inactive). With `COc1ccccc1Nc1ncnc2c1oc1ccccc12` the inhibition was 30.1% (inactive). With `COC(=O)c1ccccc1NC(=O)c1ccccc1NS(C)(=O)=O` the inhibition was 62.7% (active). `COC(=O)c1ccc2c(c1)S(=O)(=O)NC(=NCCCN1CCOCC1)S2` was tested, and the inhibition was 6.8% (inactive). With `Cc1onc(-c2ccccc2Cl)c1C(=O)OCC(=O)c1ccccc1` the inhibition was 58.1% (active). For `COc1ccc(C(=O)CN2C(=O)NC(C)(c3ccc(C)cc3)C2=O)cc1OC` (stereo not drawn), the inhibition was 1.3% (inactive). In the case of `Cc1ccccc1Nc1nnc(C)c(=O)[nH]1`, the inhibition is reported as 0.4% (inactive). For `CCCCN(CC)CCCNC(=O)CS(=O)(=O)Cc1nc(-c2cccc(OC)c2)oc1C`, the inhibition was -1.1% (inactive). In the case of `CC(C)(CSc1nncn1/N=C/c1ccco1)NS(=O)(=O)c1ccc(Cl)cc1`, the inhibition is reported as 53.3% (active). With `COc1ccc(NC(=O)ON=C2c3ccccc3-c3ccccc32)cc1` the inhibition was 11.6% (inactive). For `Cc1cc2cc3c(cc2nc1SCC(=O)Nc1c(C)cccc1C)CCC3`, the inhibition was 15.7% (inactive). `Cc1cc(C(=O)CC#N)c(C)n1CC(F)(F)F` was tested, and the inhibition was 17% (inactive). With `N/C(=N\OC(=O)c1cc(-c2ccccc2)nc2ccccc12)c1ccncc1` the inhibition was 29.8% (inactive). For `O=C1CCC(Cc2ccccc2)N1` (stereo not drawn), the inhibition was 8.7% (inactive). `COc1ccc2nc(NC(=O)c3ccc(Br)s3)sc2c1` was tested, and the inhibition was 6.2% (inactive). `O=C(Nc1ccc(-c2nnc(-c3ccccc3)o2)cc1)C1CCCO1` (stereo not drawn) was tested, and the inhibition was 17.1% (inactive). In the case of `Cn1cccc1C(=O)NC(=O)COC(=O)Cc1coc2ccc3ccccc3c12`, the inhibition is reported as 31.8% (inactive). With `CS(=O)(=O)N(CC(=O)N1CCN(c2ccc(F)cc2)CC1)C1CCCCC1` the inhibition was 6.9% (inactive). With `CCOc1cc(/C=N/O)cc(Br)c1OC` the inhibition was 45.6% (inactive). With `Cc1ccc(C)c(S(=O)(=O)N2CC(=O)Nc3ccccc32)c1` the inhibition was 32.8% (inactive). With `O=C1c2cccnc2C(=O)N1Cc1cccs1` the inhibition was 21.3% (inactive). In the case of `CCOc1ccc(N(CC(=O)NC2CCCCCC2)S(=O)(=O)c2c(C)[nH]c(=O)[nH]c2=O)cc1`, the inhibition is reported as 25.2% (inactive). `COc1ccc(-c2nc(CS(=O)CC(=O)NCc3cccnc3)c(C)o2)cc1OC` (stereo not drawn) was tested, and the inhibition was 24.2% (inactive).
